Measurements from PubChem BioAssay AID1259343 (VanderVen Lab, College of Veterinary Medicine, Cornell …, 2017).
Out of some 6,200 compounds screened, about 2,900 (47%) were called active. The set was probably picked from earlier hits. Some of the results follow. Values without a mark were called inactive. Cut-off read from the data, not from the text of the source: active = inhibition above about 50%; inactive = the rest.

Experiment: Mycobacterium tuberculosis growth inhibition, primary screen (AID 1259343)
Settings: inhibition: at 10 µM, hits give high values; outcome: 10 uM
For Cc1ccc(S(=O)(=O)NC(=O)c2cccc(F)c2)cc1C, the inhibition was 79% (active). For O=C(O)c1cc(-c2ccccc2F)nc2cc(-c3ccccc3)nn12, the inhibition was 71.8% (active). For COc1ccc(CN(C(=O)Nc2cccc(Cl)c2)C2CC2)cc1, the inhibition was -5.25%. With CCC(=O)NCC1CN(c2ccc(OC)cc2)C(=O)O1 (stereo not drawn) the inhibition was 83% (active). With CN(C)S(=O)(=O)n1cc(/C=C/c2nc(N)nc(-c3ccccc3O)n2)c2ccccc21 the inhibition was 13.7%. In the case of Cc1cc(C2=NNC(=NCc3ccco3)SC2)c(C)n1Cc1ccco1, the inhibition is reported as -40.5%. Work on Cc1ccc2nc(-c3cccc(N)c3C)oc2c1 yielded an inhibition of 42.1%. For C=CCOc1ccc(/C=N\O)cc1Cl, the inhibition was 86.2% (active). With O=C1NC(=O)C(=Cc2cccs2)S1 the inhibition was 42.2%. With Cc1ccc(C2=CCN(C(=O)CNC(=O)C3CCCCC3)CC2)cc1 the inhibition was 93.1% (active). With Cc1ccc(CSc2nc(CC(=O)NC(C)C)cs2)cc1 the inhibition was 69.6% (active). Work on CCOc1ccc(N=Nc2c(C)n[nH]c2C)cc1 yielded an inhibition of -45%. O=C(CCl)NC(=O)NCc1cccs1 showed an inhibition of -19.2%. N#Cc1cccc(OCCN2CCCc3cc(F)ccc32)c1 gave an inhibition of 36.8%. With Cc1ccc2nc(-c3ccccn3)c(NC(C)(C)CC(C)(C)C)n2c1 the inhibition was 101% (active). Work on Cc1ccc2nc(/C(Cl)=C/c3cccc(OCc4cccc(C#N)c4)c3)cc(=O)n2c1 yielded an inhibition of 32.1%. With Cc1nn(CC(O)COc2ccc3c(c2)CCC3)c(C)c1C (stereo not drawn) the inhibition was 74.7% (active). In the case of COc1ccc(CC(=O)N2CCC(c3nc(-c4ccc(F)c(F)c4)no3)CC2)cc1, the inhibition is reported as 51.3% (active). With Cc1ccccc1OCC1=NN2C(=N)/C(=C/c3ccc(Br)o3)C(=O)N=C2S1 the inhibition was 51.2% (active). For O=c1[nH]c(=S)[nH]c(O)c1N=Nc1ccc(SC(F)F)cc1, the inhibition was 99.5% (active). Compound CC(C)C(=O)Nc1ccc(OCC(F)(F)F)c(C#N)c1 has an inhibition of -16.8%. Compound Cc1ccc(Sc2ccc(NC(=O)C3=COCCO3)cc2)cc1C has an inhibition of 33.3%. For Fc1cccc(F)c1-c1nc(CSc2nccc(C(F)(F)F)n2)cs1, the inhibition was 51.8% (active). For CC(C)c1nnc(NS(=O)(=O)c2ccc(Cl)s2)s1, the inhibition was -36.5%. For CCOC(=O)C1(Cc2ccc(Cl)cc2)CCN(Cc2cccc3nonc23)CC1, the inhibition was 78.1% (active). In the case of c1ccc2c(c1)C(=NC1CCCCC1)NC2=NC1CCCCC1, the inhibition is reported as 62.3% (active). With O=C1NC(=S)C(=Cc2ccc(-c3ccc(F)cc3)o2)S1 the inhibition was 97.6% (active). In the case of CCCN1C(=O)C(=Cc2ccc(OC)cc2OC)SC1=S, the inhibition is reported as 2.79%. For Brc1cnn(Cc2nnc(-c3ccco3)o2)c1, the inhibition was -27.3%. In the case of O=C(NS(=O)(=O)c1ccc(Cl)s1)c1sc2cc(Cl)ccc2c1Cl, the inhibition is reported as 77.9% (active). With CCc1cc(OCc2ccc(C(N)=O)cc2)ccc1Cl the inhibition was -54%. With CCCc1cc(=O)[nH]c(-n2nc(C)cc2NC(=O)c2cccc3ccccc23)n1 the inhibition was 102% (active). Work on COc1ccc(C(=O)NC2CC(C)(C)Cc3occc32)cc1 (stereo not drawn) yielded an inhibition of -1.78%. In the case of CCCn1ccnc1SCC(=O)NC(=O)NC12CC3CC(CC(C3)C1)C2, the inhibition is reported as 32.7%. For Cc1cc(C(=O)Nc2ccc(OC(F)F)c(Cl)c2)on1, the inhibition was 91.1% (active). Work on Cc1cc(NCCN(C)C)n2nc(C(F)(F)F)c(-c3ccccc3)c2n1 yielded an inhibition of 45%. Work on CCCNC(=O)C1(C)CCN(Cc2csc(-c3ccc(Cl)cc3)n2)C1 (stereo not drawn) yielded an inhibition of 30.7%. For Cc1ccccc1CNCc1cn(-c2ccccc2)nc1-c1ccc2c(c1)OCO2, the inhibition was 60.9% (active). With Cc1ccccc1CC1(CO)CCCN(C(=O)CCC(F)(F)F)C1 (stereo not drawn) the inhibition was 29.1%. For O=C(Nc1ncc(Cl)s1)C1CC1c1ccco1 (stereo not drawn), the inhibition was 86.5% (active). In the case of Cc1nc2ccc(I)cn2c1C=NNc1ccc2ccccc2c1, the inhibition is reported as 60.2% (active). Compound COC(=O)c1cccc(NC(=O)N2CCN(CCCOC(c3ccc(Cl)cc3)c3ccc(Cl)cc3)CC2)c1 has an inhibition of 13.4%. With CCCc1cc(=O)[nH]c(-n2nc(C)cc2N)n1 the inhibition was 101% (active). Work on Cc1cc(NS(=O)(=O)c2cc(Cl)ccc2Cl)no1 yielded an inhibition of 43.7%. COc1cccc(CC2(CO)CCCN(C(=O)CCCc3ccc(Cl)cc3)C2)c1 (stereo not drawn) gave an inhibition of 20.4%. For C=CCNC(=O)Cn1c(-n2nc(C)cc2C)nc2c(c1=O)CCCC2, the inhibition was 98% (active). CCc1nnc(CNc2ccc3c(c2)OC(F)(F)O3)o1 gave an inhibition of 32.3%. Work on CCOc1ccc(OCCCOc2ccc(CC)cc2)cc1 yielded an inhibition of -34%. In the case of Nc1cccc2c(Oc3ccc([N+](=O)[O-])cc3)cccc12, the inhibition is reported as 68.4% (active). Work on CC(C)(C)c1ccc(C(=O)N2CCC2(C)C(=O)Nc2cccc3c2CCCC3)cc1 (stereo not drawn) yielded an inhibition of 0.45%. Work on COc1ccc2cc(C=C3COc4ccccc4C3=O)ccc2c1 yielded an inhibition of -0.42%. For CC(=O)Nc1ccc(OCc2cccc(F)c2)c(Cl)c1, the inhibition was 85.1% (active). In the case of CC(SC(=S)N1CCCC1)c1nc(C2CC2)no1 (stereo not drawn), the inhibition is reported as -46.6%. COc1ccc2c(Cl)c(C(=O)O)sc2c1Cl showed an inhibition of 19.7%. With CCN(CC)c1ncnc2c1cnn2Cc1ccc(Cl)cc1 the inhibition was 34.4%. In the case of O=C(Cc1csc(NC(=O)NC2CCCCC2)n1)Nc1ccc(Oc2ccccc2)cc1, the inhibition is reported as -2.63%. For CCCc1cc(=O)[nH]c(-n2nc(C)cc2NC(=O)c2cc(C(F)(F)F)cc(C(F)(F)F)c2)n1, the inhibition was 13.6%. Cc1c(C(=O)N2CCC(C(N)=O)CC2)nnn1-c1nc(-c2ccccc2)cs1 gave an inhibition of 20.4%. With COc1cccc(C(=O)Nc2nc(-c3ccccc3)cs2)c1 the inhibition was 71.2% (active). For Cc1cc(N)c2ccccc2[n+]1CCCCCCCCCC[n+]1c(C)cc(N)c2ccccc21, the inhibition was 72.6% (active). With COC(=O)Cc1ccc(NC(=O)c2cnccn2)cc1 the inhibition was 87.5% (active). Work on CCCc1nc(N2CCNCC2)c2c(C)nn(-c3ccc(F)cc3)c2n1 yielded an inhibition of 42%. For c1ccc2c(c1)oc1c(NC3CCCCCC3)ncnc12, the inhibition was 102% (active). For COc1ccc(CC(=O)Nc2cc(C)nn2-c2nc(C)cc(=O)[nH]2)cc1, the inhibition was 101% (active). In the case of CN=c1scc(-c2ccc(OC)cc2)n1N=Cc1cc(Br)c(O)c(OC)c1, the inhibition is reported as 97.6% (active). In the case of CCCCNC(=S)NN=Cc1ccc(C)o1, the inhibition is reported as 81.2% (active). Cc1nc2ccccc2c(=O)n1NC(=S)NC(=O)c1ccc(Br)cc1 gave an inhibition of 40.8%. Compound COc1ccc(-n2nnc3c(SCC(N)=O)ncnc32)cc1 has an inhibition of 14.3%. O=S(=O)(NC1CCN(C2CC2)CC1)c1cc(Cl)cc(Cl)c1 gave an inhibition of 4.16%. For Cc1ccc(CCC2CCN(C(=O)Nc3cccnc3)CC2)cc1, the inhibition was 90.4% (active). Work on Cc1oc2nc[nH]c(=O)c2c1C(=O)Nc1ccc(C(C)(C)C)cc1 yielded an inhibition of 39.2%. O=C1OCC(CO)(CO)N=C1NNc1ccc(I)cc1 showed an inhibition of 36.3%. For Cc1csc(NC(=O)c2ccnc(N(C)C)c2)n1, the inhibition was -4.65%. NCCOCc1ccc(-c2cc3ccccc3o2)cc1 showed an inhibition of 15.6%. Work on NC(=O)c1ccccc1OCc1csc(COc2ccc(F)cc2)n1 yielded an inhibition of 15.8%. In the case of CCCc1cc(=O)[nH]c(-n2nc(C)cc2NC(=O)C23CC4CC(CC(C4)C2)C3)n1, the inhibition is reported as 100% (active). For CCCCCC12CCC(CC(=O)O)(CC1)CC2, the inhibition was 70.4% (active). In the case of COc1ccc(-c2nnn(CC(=O)Nc3ccc(C)c(F)c3)n2)cc1OC, the inhibition is reported as 86.6% (active). With COc1ccc2c(=O)c3c(=O)n(-c4ccccc4)c(C)nc3oc2c1 the inhibition was 12.6%. With C=CCSc1nc(N)c(C#N)c(CC)c1C#N the inhibition was 58.6% (active). In the case of Nc1nc(-c2ccc(F)cc2F)cs1, the inhibition is reported as 33.6%. In the case of CN1CCc2c(sc(NC(=O)C(C)(C)C)c2-c2nc3ccccc3s2)C1, the inhibition is reported as 52.2% (active). With CCc1ccsc1CNC(=O)c1sccc1Br the inhibition was 24.1%. Compound COCCCC1CCN(Cc2nc(Cc3ccccc3Cl)no2)CC1 has an inhibition of 29.1%. In the case of COC(=O)CCCCCNC(=O)c1cc([N+](=O)[O-])cc([N+](=O)[O-])c1, the inhibition is reported as 93.7% (active). For O=C(Nc1ccc(Cl)nc1)N1CCC(COCc2ccccc2)C1 (stereo not drawn), the inhibition was 95% (active). With Fc1ccc(OCc2nnc(-c3ccc(Br)cc3)o2)cc1 the inhibition was -26.1%. CN(CC(=O)Nc1ccc(Cl)cc1Cl)Cc1ccsc1 gave an inhibition of 34.7%. With O=C(Cc1ccc(Br)cc1)NC1CCCC1 the inhibition was 82.1% (active). In the case of Cc1cc(=O)[nH]c(-n2nc(C)cc2NC(=O)Cc2cccs2)n1, the inhibition is reported as 101% (active). With COc1ccc(CC(N)c2csc(Nc3cc(Oc4ccccc4)ncn3)n2)cc1 (stereo not drawn) the inhibition was 56.6% (active). For COc1ccc2cc(-c3[nH]ncc3CNC(C)Cc3cccs3)ccc2c1 (stereo not drawn), the inhibition was 50.1% (active). For COCCCNC(=O)CSc1nnc(Nc2ccccc2Cl)s1, the inhibition was 80.1% (active). With CC(C)(C)c1nc(COc2cccc3c2CCCC3O)no1 (stereo not drawn) the inhibition was 5.49%. For CCc1ccc(N2C(=O)C3N=NN(Cc4ccccc4)C3C2=O)cc1 (stereo not drawn), the inhibition was 93.5% (active). In the case of O=C(c1ccccc1C(F)(F)F)N1CCC(c2nc(-c3ccc(Cl)cc3F)no2)CC1, the inhibition is reported as 15.5%. With Cc1cnc(NC(=O)c2ccc(N(C)C3CCCCC3)cc2)s1 the inhibition was 45.9%. With O=C1N(c2ccc3c(c2)OCO3)C(c2ccc(Cl)cc2)C1(F)F (stereo not drawn) the inhibition was 89.3% (active). With Cc1ccc(Cn2ncc3c(N4CCC(C)CC4)ncnc32)cc1 the inhibition was 25.7%. Cc1cc(C)cc(NC(=O)c2c[nH]c3c(c(C)nn3-c3ccccc3)c2=O)c1 showed an inhibition of 45.9%. In the case of O=C(NC1CCCC1)c1occc1COc1ccccc1, the inhibition is reported as 60.1% (active). For COc1ccc(-n2cc(CNCc3ccc4c(c3)OCO4)c(-c3ccccc3Cl)n2)cc1, the inhibition was 61.7% (active). O=C1C(=O)N(C2CCCC2)C(=O)N1CC1CCCCC1 showed an inhibition of -11.3%.
